These molecules were tested on Plasmodium falciparum (assay: GSK_TCMDC: Inhibition of Plasmodium falciparum 3D7 in whole red blood cells, using parasite LDH activity as an index of growth. Test compounds present at 2uM).
Format: functional

Compound	Inhibition [%]
CC(C)(C)C(=O)Nc1ccc(N2CCN(C(c3ccccc3)c3ccccc3)CC2)c(Cl)c1	92
COc1cc2ccccc2cc1CNCCCCCCNCc1cc2ccccc2cc1OC.CS(=O)(=O)O	100
O=C(/C=C/c1ccc(Cl)c(Cl)c1)N1CCC(CCN2CCC(c3c[nH]c4ccncc34)CC2)CC1	100
CC1CN(Cc2ccc(-c3cccc(-c4nc5cc(F)ccc5[nH]4)c3)cc2)CC(C)O1.O=C(O)C(F)(F)F (stereo not given)	93
Cn1nc2ccc3ccccc3c2nc1=N.I	91
CC[C@H]1CN(Cc2cccc(O)c2)CC[C@H]1CCCc1ccnc2ccc(O)cc12	100
CCc1c(CCNCCCCCCNCCc2ccc(OC)c(OC)c2C)ccc(OC)c1OC.Cl	98
CN1CC[C@@H](Oc2cc(CNC(=O)c3ccc(-c4ccc(Cl)cc4)s3)ccc2C(F)(F)F)C1.Cl	93
CCN(CCCN1CCCC1)c1cc(C)nc(Nc2ccc(Cl)cc2)n1.O=C(O)C(=O)O	100
COc1c(C2CCN(CCCCNC(=O)c3ccc(-c4ccc(Cl)cc4)c(OCC(N)=O)c3)CC2)ccc2c1CCCC2	97
COc1ccc2ncc(F)c([C@H](O)CN3CCC(NCc4ccc5c(c4)OCCO5)CC3)c2c1.Cl	100
Cc1ccccc1N1CCN(c2ccc(C(=O)NC3CC3)cn2)CC1.O=C(O)C(F)(F)F	96
Cl.N=C(N)Nc1ccc(CCc2ccc(NC(=N)N)cc2)cc1	96
CCn1c(-c2nonc2N)nc2c(-c3ccc(CO)o3)ncc(OCCCN)c21.O=C(O)C(F)(F)F	93
CN(C)CCCOc1ccc(CNCC(C)(C)c2nc(-c3ccc(Cl)c(O)c3)c(-c3ccncc3)[nH]2)cc1.Cl	100
C=CCOc1ccc2ccccc2c1CNCCCCCCNCc1c(OCC=C)ccc2ccccc12.CS(=O)(=O)O	100
CN(C)CCCOc1ccc(CN2CC[C@H](NC(=O)c3ccc(Cl)c(Cl)c3)C2)cc1Br.O=C(O)C(F)(F)F	100
Cc1cc(NC(=O)NCCN2CCC(NC(=O)c3ccc(C(F)(F)F)cc3)CC2)c2ccccc2n1.O=C(O)C(F)(F)F	98
CCOC(=O)c1c(C)n(-c2ccccc2)c2ccc(OC(=O)c3ccc(S(=O)(=O)N(CC)CC)cc3)cc12	94
COc1ccc2ncc(C#N)c(CCN3CCC(NCc4cnc5c(c4)OCCO5)CC3)c2n1.Cl	91

Compound	Inhibition [%]
O=C(O)C(=O)O.Oc1c(CN2CCC(Cc3ccccc3)CC2)cc(Cl)c2cccnc12	96
O=C(NCC1CC1)C1CCN(C(c2ccccc2)c2cc(F)cc(F)c2)CC1 (stereo not given)	99
CCOc1ccccc1CCNCC1CCN(CC2CCCCC2)CC1.O=C(O)C(F)(F)F	84
CCC(C)(C)C1CCc2nc(N)nc(N)c2C1.Cl (stereo not given)	95
COc1cc(Cc2cnc(N)nc2N)cc(OCCCCC2SC(=O)NC2=O)c1OC (stereo not given)	94
N#Cc1ccc(C(=O)NC2CCN(CCCCCNC(=O)/C=C/c3ccc(Cl)c(Cl)c3)CC2)cc1	98
FC(F)(F)c1ccc2[nH]c(-c3ccc(-c4cccc(CNCc5ccccc5)c4)s3)nc2c1.O=C(O)C(F)(F)F	100
c1cc(Nc2nccc(-c3cnn4ncccc34)n2)cc(-c2cnco2)c1	96
O=C(O)C1CC(=O)N(c2ccc(Cl)cc2)C1 (stereo not given)	97
Cc1c(C(=O)N2CCCC(C(F)(F)F)C2)sc2cccc(F)c12 (stereo not given)	99
Cc1cnc(C(=O)Nc2cccc(-c3ccc(-c4nc5cc(C(F)(F)F)ccc5[nH]4)s3)c2)cn1	86
Cc1ccc2nc(-c3ccc(/C=C/C(=O)NC4CCN(Cc5ccccc5)CC4)cc3)[nH]c2c1C	100
c1ccc(Nc2nc(-c3ccccn3)cs2)nc1	87
c1cncc(CN2CCCN(c3ccc4c(c3)CCN(Cc3ccc(-c5ncc[nH]5)cc3)CC4)CC2)c1	99
NC(=O)c1cccc(C(=O)Nc2ccc(-c3cccc(-c4nc5cc(F)ccc5[nH]4)c3)cc2)c1	94
CC(O)C1CCCCN1C(=O)c1cccc(-c2cccc(-c3nc4ccccc4[nH]3)c2)c1 (stereo not given)	99
CCCCCOc1ccc(C(O)C(CCC(CN2CCCCCC2)C(O)c2ccc(OCCCCC)cc2)CN2CCCCCC2)cc1.Cl (stereo not given)	99
COc1ccc(NC(=O)/C=C/c2ccccc2Cl)cc1OCCN1CCC(Cc2cc3ccccc3[nH]2)CC1.Cl	92
COc1nc2c(N3CCN(CCNCc4ccc5c(n4)NC(=O)CO5)CC3)ccnc2cc1F.Cl	100
O=C(NCCCN(Cc1ccc(F)cc1)c1ccccn1)C(c1cc2ccccc2o1)N1CCN(C(c2ccccc2)c2ccccc2)CC1 (stereo not given)	97
